According to PubChem BioAssay (NCI):
About 79,000 compounds went through this panel and 15% of them were active in at least one assay; those are over-represented in the sample as a whole. No stated cut-off is given here; in the data, active means growth inhibition above about 70%; inactive means the rest.

Assays:
[1] = NCI Yeast Anticancer Drug Screen. Data for the rad50 strain (AID 155);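 further: 0% = growth of vehicle-only cultures of the same strain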; settings: S. cerevisiae rad50 strain growth inhibition; at 50.0 µM; stronger effect = higher value
How it was run: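 Compounds were tested on a yeast strain with an engineered DNA damage repair alteration; the reported value is growth inhibition normalised to vehicle treatment.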

[2] = NCI Yeast Anticancer Drug Screen. Data for the mec2-1 strain (AID 157); settings: S. cerevisiae mec2-1 strain, at 50.0 µM, stronger effect = higher value
How it was run: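 Mutant yeast (mec2-1) grown with compound; growth inhibition relative to vehicle control reported.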

[3] = NCI Yeast Anticancer Drug Screen. Data for the sgs1 mgt1 strain (AID 161);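 further: 0% = growth of cultures given vehicle only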; settings: S. cerevisiae sgs1 mgt1 strain, at 50.0 µM, stronger effect = higher value
How it was run: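 This yeast growth screen uses a strain with defined DNA-repair lesions; compound-treated growth is compared with vehicle-treated growth.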

[4] = NCI Yeast Anticancer Drug Screen. Data for the cln2 rad14 strain (AID 165);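 further: 0% = growth equal to vehicle treated cultures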; settings: S. cerevisiae cln2 rad14 strain, at 50.0 µM, stronger effect = higher value
How it was run: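 Readout is yeast growth inhibition versus vehicle-treated controls, using a strain with cln2 and rad14 alterations exposed to compound.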

[5] = NCI Yeast Anticancer Drug Screen. Data for the bub3 strain (AID 167); settings: S. cerevisiae bub3 mutant strain, at 50.0 µM, stronger effect = higher value
How it was run: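 Growth of a checkpoint-deficient yeast mutant is measured after compound exposure. Values represent inhibition relative to vehicle.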

[6] = NCI Yeast Anticancer Drug Screen. Data for the mlh1 rad18 strain (AID 175); settings: S. cerevisiae mlh1 rad18 strain growth inhibition; at 50.0 µM; stronger effect = higher value
How it was run: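 Genetically defined yeast (DNA repair-deficient) exposed to compounds; growth inhibition determined relative to vehicle.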

Measured: growth inhibition

COC1OC(COC(=O)c2ccc([N+](=O)[O-])cc2)C(SC#N)C1O (configuration not stated)
inactive: [1] 27.4% | [2] 2.05% | [3] 26.2% | [4] -18.3% | [5] -10.6% | [6] 33.2%

O=C(O)c1ccc(-n2cnc3c(=O)[nH]cnc32)cc1
inactive: [1] -8.6% | [2] -12.9% | [3] -13.3% | [4] -9.45% | [5] -4.9% | [6] -7.85%

CCOC(=O)C/C(C)=C1/N=C(c2ccccc2)OC1=O
inactive: [1] 28.9% | [2] 7.85% | [3] 23.2% | [4] 14.8% | [5] 37% | [6] 30.8%

O=C1CC2(CCCCC2)CC(=O)N1
inactive: [1] -6.25% | [2] -5.05% | [3] 8.3% | [4] -34.6% | [5] 6.9% | [6] -2.35%

CC1=CC(=O)/C(=C/N2C(=O)CNC2=S)C(=O)O1
inactive: [1] -49.1% | [2] -37.1% | [3] -13.8% | [4] 15.4% | [5] -4.25% | [6] -45.1%

CCOC(=O)C(NC(=O)/C=C\C(=O)O)C(C)C (configuration not stated)
inactive: [1] 3.7% | [2] 22.1% | [3] 2.55% | [4] 23.9% | [5] 15.4% | [6] 35.2%

CN(C)Cc1cc(N=Nc2ccccc2Cl)cc(CN(C)C)c1O
inactive: [1] -40.5% | [2] -19.1% | [3] -9.25% | [4] -14.3% | [5] 12.3% | [6] -13.4%

COc1cc(C(=O)N2C[C@H](O)C[C@H]2C(=O)O)cc(OC)c1OC
inactive: [1] -18.4% | [2] -15.9% | [3] -32.8% | [4] -5.75% | [5] -16.4% | [6] -9.85%

O=C(c1nc2ccc([N+](=O)[O-])cc2[nH]c1=O)C(O)c1ccc([N+](=O)[O-])cc1 (configuration not stated)
inactive: [1] -1.9% | [2] -6.2% | [3] 12.9% | [4] 10.1% | [5] -25.4% | [6] 31.5%

CC(=O)N1CC(C)CC2OC3(CCC4C5CCC6CC(=O)CCC6(C)C5C(=O)C4C3C)C(C)C21 (configuration not stated)
inactive: [1] -0.65% | [2] -13.1% | [3] -9.15% | [4] -0.75% | [5] -5.9% | [6] -3.75%

CCCCOC(=O)C1C=C(N)CCC1 (configuration not stated)
inactive: [1] 12.8% | [2] 6.8% | [3] -3.35% | [4] -32.6% | [5] -9.05% | [6] -16.4%

CCCCCCCCCCS(=O)(=O)CC(=O)O
inactive: [1] 3.8% | [2] -2.35% | [3] 14.7% | [4] -12.7% | [5] -8.3% | [6] -3.6%

O=C1C=C(Nc2ccc(Br)cc2)c2ccccc2C1=O
inactive: [1] 36.3% | [2] -1.95% | [3] 11.6% | [4] 7.75% | [5] -1.45% | [6] -2.05%

COc1cc2c(cc1OC)C(c1ccccc1[N+](=O)[O-])=NCC2
inactive: [1] 0.2% | [2] -0.8% | [3] 29.7% | [4] 11.7% | [5] 22.5% | [6] 15.2%

c1ccc(C2=Nc3ccccc3N=C3CCCC32)cc1 (configuration not stated)
inactive: [1] 45.2% | [2] 22.6% | [3] 3.3% | [4] 10.6% | [5] 21.4% | [6] 58.7%

NC(=S)NNC(=O)c1ccccc1
inactive: [1] -16.7% | [2] -10.6% | [3] -2.25% | [4] 9.65% | [5] 6.75% | [6] -2.55%

CC(=O)Nc1cnc2c(nc3cc(C)ccn32)c1C
inactive: [1] -5% | [2] -9.1% | [3] -19.9% | [4] -9.55% | [5] -0.7% | [6] -10.2%

Cn1c(=O)c2[nH]c(CCCc3ccc([N+](=O)[O-])cc3)nc2n(C)c1=O
inactive: [1] -2.45% | [2] -5.5% | [3] -27.5% | [4] -26.9% | [5] -40.5% | [6] 4.75%

COc1cc2c(c(OC)c1OC)-c1ccc(OC)c(=O)cc1C(NC(=O)COc1ccccc1)CC2 (configuration not stated)
inactive: [1] 16.5% | [2] -28.6% | [3] 15.2% | [4] 11.2% | [5] 6.95% | [6] 14.6%

CC1CSC(C)C(=O)N1 (configuration not stated)
inactive: [1] -11.2% | [2] -3.65% | [3] -5.75% | [4] 7.55% | [5] 15.8% | [6] 2%

CCCCCCCC/C=C\CCCCCCCC(=O)OCCN(CCOC(=O)CCCCCCC/C=C/CCCCCCCC)C(=O)COC(=O)CCCCCCC/C=C\CCCCCCCC
inactive: [1] -9.3% | [2] -11.8% | [3] -24.4% | [4] -7.6% | [5] -7.35% | [6] 10.7%

Cc1ccc(S(=O)(=O)OC2C(C)(C)C(=O)C2(C)C)cc1
inactive: [1] 7.45% | [2] -2.15% | [3] -0.05% | [4] -11.7% | [5] 17.6% | [6] 8.35%

CCC(=O)OC1CCC(OC(=O)CC)CC1 (configuration not stated)
inactive: [1] 7.3% | [2] 9.8% | [3] 2.45% | [4] -1.9% | [5] -6.05% | [6] -6.2%

CC(=O)NNC(=O)NCCCCCCNC(=O)NNC(C)=O
inactive: [1] 16.1% | [2] 20.2% | [3] 25.4% | [4] 16.2% | [5] 17.9% | [6] 26.5%

CCc1cc(-c2cc(CC)on2)no1
inactive: [1] -3.3% | [2] -14.9% | [3] -12.4% | [4] -1.15% | [5] -19.2% | [6] 1.4%

NC[C@H]1Nc2ccccc2[C@@H](O)C1O (some centres not stated)
inactive: [1] 14.6% | [2] 6.95% | [3] 0.4% | [4] 8.9% | [5] 12.6% | [6] -12.1%

COc1ccc2c(c1)C13CCCC(C)(C(=O)NC1)C3CC2 (configuration not stated)
inactive: [1] -0.15% | [2] -17.6% | [3] -16.3% | [4] 9% | [5] 2.35% | [6] -11.7%

CC/C(C)=N/NS(C)(=O)=O
inactive: [1] 12.8% | [2] -7.55% | [3] -0.35% | [4] 2.25% | [5] -44.8% | [6] -10.9%

COc1cccc([B-]23OCC[N+]2(CNC(=O)c2ccccc2O)CCO3)c1 (configuration not stated)
inactive: [1] 29.6% | [2] 2.95% | [3] 12.9% | [4] 6.75% | [5] -3.25% | [6] 19.4%

O=C(O)CCC(=O)NNC(=O)CCC(=O)O
inactive: [1] 16.2% | [2] -2.45% | [3] 4.15% | [4] -8.45% | [5] 14.3% | [6] -22.4%

C=CC(C)(C)c1c2c(c(O)c3c(=O)c4ccc(O)c(O)c4oc13)C=CC(C)(C)O2
inactive: [1] -12.2% | [2] -12% | [3] 3.35% | [4] -5.2% | [5] -7.7% | [6] -4.05%

[Cu+2].[NH-]C(Cc1ccc(O)cc1)C(=O)O.[NH-]C(Cc1ccc(O)cc1)C(=O)O (configuration not stated)
inactive: [1] 13.1% | [2] 1.55% | [3] -12.6% | [4] 15.2% | [5] 1.65% | [6] 5%

CCSc1[nH]c(NC(=NC(C)C)NC(=O)c2ccccc2)c(C(N)=O)c1C(N)=O
inactive: [1] 2.75% | [2] 1.35% | [3] 0.8% | [4] 9.3% | [5] -4.75% | [6] 18.6%

CCOc1ccc(C2OCC(C)O2)cc1OC (configuration not stated)
inactive: [1] 13.2% | [2] 13.6% | [3] 2.3% | [4] 10.3% | [5] -0.5% | [6] 11.7%

CCOC(=O)NC(NC(=O)OCC)c1ccc2c(c1)OCO2
inactive: [1] -38.5% | [2] 17.4% | [3] 17.1% | [4] -11.8% | [5] 5.75% | [6] 3.8%

NC(CS(=O)Cc1ccccc1)C(=O)O (configuration not stated)
inactive: [1] 0.8% | [2] -1.1% | [3] -0.3% | [4] -29.6% | [5] -2.8% | [6] -6.85%

COC(=O)C1CCC(=O)C(Sc2ccccc2)C1 (configuration not stated)
inactive: [1] 25.1% | [2] -11.9% | [3] 18.4% | [4] 6% | [5] 32.1% | [6] 28.4%

CCCC1=C(c2ccc(OC)cc2)Cc2cc(OC)ccc21
inactive: [1] -14.9% | [2] -16.9% | [3] -1.05% | [4] -2.4% | [5] 2.1% | [6] 9%

N#CC(C(=O)O)C(c1c(Cl)cccc1Cl)C(C#N)C(=O)O (configuration not stated)
inactive: [1] 23.2% | [2] -6.7% | [3] -0.7% | [4] -1.3% | [5] 5.25% | [6] 15.6%

O=C(O)c1nccc2c([N+](=O)[O-])cccc12
inactive: [1] -2.4% | [2] 6.4% | [3] 16.6% | [4] -13.5% | [5] -4.4% | [6] -12.9%

O=C(O)C1CC1(C(=O)O)C(=O)O (configuration not stated)
inactive: [1] 9.75% | [2] 4.05% | [3] -6.95% | [4] 3.45% | [5] -0.05% | [6] -1.1%

Cc1cc2oc3c(c2c(=O)[nH]1)C(=O)c1ccccc1C3=O
inactive: [1] -6.55% | [2] -1.3% | [3] -8% | [4] -17.4% | [5] -21.8% | [6] -5.85%
